# Test results taken from ChEMBL document CHEMBL4808148, “HDAC6 screening dataset using tau-based substrate in an enzymatic assay yields selective inhibitors and activators” (2021).
# The campaign covered roughly 5,600 compounds. About 390 (7%) showed an effect of 50% or more. Shown is part of a subset that was picked to be rich in strong results.
# Biological target: T1, Protein deacetylase HDAC6 (Homo sapiens) (UniProt Q9UBN7)
# T1 sequence (whole entry): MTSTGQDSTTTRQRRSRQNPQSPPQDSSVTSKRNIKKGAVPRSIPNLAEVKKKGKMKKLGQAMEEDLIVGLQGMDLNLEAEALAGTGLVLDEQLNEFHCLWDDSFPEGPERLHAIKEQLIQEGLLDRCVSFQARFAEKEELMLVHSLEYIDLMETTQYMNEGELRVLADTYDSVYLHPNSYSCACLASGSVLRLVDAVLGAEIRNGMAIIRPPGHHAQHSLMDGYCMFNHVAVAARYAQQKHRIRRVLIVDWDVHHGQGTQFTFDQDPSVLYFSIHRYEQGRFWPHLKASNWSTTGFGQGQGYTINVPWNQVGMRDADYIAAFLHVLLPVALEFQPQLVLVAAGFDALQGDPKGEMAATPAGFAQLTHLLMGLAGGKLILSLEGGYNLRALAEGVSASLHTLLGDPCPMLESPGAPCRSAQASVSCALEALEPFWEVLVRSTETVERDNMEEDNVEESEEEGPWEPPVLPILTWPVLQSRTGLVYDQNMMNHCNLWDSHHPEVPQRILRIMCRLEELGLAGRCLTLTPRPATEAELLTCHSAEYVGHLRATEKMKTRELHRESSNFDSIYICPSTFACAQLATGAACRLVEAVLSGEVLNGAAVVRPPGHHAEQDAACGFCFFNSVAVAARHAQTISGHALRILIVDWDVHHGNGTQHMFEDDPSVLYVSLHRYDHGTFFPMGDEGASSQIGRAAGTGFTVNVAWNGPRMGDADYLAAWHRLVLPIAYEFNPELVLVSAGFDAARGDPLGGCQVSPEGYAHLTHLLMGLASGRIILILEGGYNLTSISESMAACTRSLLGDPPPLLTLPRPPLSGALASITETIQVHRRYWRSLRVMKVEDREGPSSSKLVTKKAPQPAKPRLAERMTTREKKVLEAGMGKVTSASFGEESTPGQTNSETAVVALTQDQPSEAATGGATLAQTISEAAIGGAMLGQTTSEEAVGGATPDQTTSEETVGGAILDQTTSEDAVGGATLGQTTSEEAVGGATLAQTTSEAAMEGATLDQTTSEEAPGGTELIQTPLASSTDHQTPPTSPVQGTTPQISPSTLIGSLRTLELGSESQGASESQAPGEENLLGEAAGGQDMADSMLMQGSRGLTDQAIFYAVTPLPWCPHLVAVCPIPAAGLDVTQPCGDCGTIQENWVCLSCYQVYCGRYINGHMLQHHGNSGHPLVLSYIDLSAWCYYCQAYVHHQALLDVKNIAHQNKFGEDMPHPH
# Conditions: at 10 µM
row,SMILES,inhibition [%]
1,CN1CCc2c(c3ccccc3n2Cc2ccc(C(=O)NO)cc2)C1,101
2,O=C(O)[C@H]1O[C@H](Oc2cc3oc(-c4ccccc4)cc(=O)c3c(O)c2O)[C@H](O)[C@@H](O)[C@@H]1O,61.7
3,Oc1cc(O)c2c(c1)O[C@H](c1ccc(O)c(O)c1)[C@H](O)[C@H]2c1c(O)cc(O)c2c1O[C@H](c1ccc(O)c(O)c1)[C@H](O)C2,11
4,O=C(O)C(=O)Cc1c[nH]c2ccccc12,20.3
5,COc1nccnc1NS(=O)(=O)c1ccc(N)cc1,34.6
6,CCSc1ccc2c(c1)N(CCCN1CCN(C)CC1)c1ccccc1S2,70.4
7,CCCCCCCCOc1ccccc1C(=O)Nc1ccc(C(=O)OCC[N+](C)(CC)CC)cc1,-3.51
8,NC(N)=O,5.48
9,CC[C@H](C)[C@H](N)C(=O)O,9.28
10,NS(=O)(=O)c1cc2c(cc1Cl)NC(CC1CCCC1)NS2(=O)=O (stereo not given),9.09
11,Cc1csc(NC(=O)CSc2ccc(-c3ccccc3)nn2)n1,31.4
12,CN(C)c1ccc2c(c1)Sc1cc(N(C)C)ccc1N2,66.8
13,Cc1ccc(C(=O)Nc2ccc(S(=O)(=O)O)c3cc(S(=O)(=O)O)cc(S(=O)(=O)O)c23)cc1NC(=O)c1cccc(NC(=O)Nc2cccc(C(=O)Nc3cc(C(=O)Nc4ccc(S(=O)(=O)O)c5cc(S(=O)(=O)O)cc(S(=O)(=O)O)c45)ccc3C)c2)c1,32.3
14,O=C(Cc1ccc(-c2ccc(OCCN3CCOCC3)cc2)cn1)NCc1ccccc1,9.75
15,C[C@@H](NCc1cc(Br)cc2nc(O)c(O)nc12)P(=O)(O)O,7.12
16,Cc1ccc(C(=O)Nc2cccc(C(F)(F)F)c2)cc1Nc1nc(-c2cccnc2)nc2c1cnn2C,17.5
17,Oc1ccc(/C=C/c2cc(O)cc(O)c2)cc1,97
18,O=c1c(O)c(-c2ccc(O)cc2O)oc2cc(O)cc(O)c12,92.5
19,CN(C)CCC(O)(c1ccccc1)c1ccccc1Cl (stereo not given),36.5
20,CC(=O)Oc1c(C)cc(OCC(O)CNC(C)C)c(C)c1C (stereo not given),28.4

row,SMILES,inhibition [%]
1,COC(=O)c1csc(C(=O)c2c[nH]c3ccccc23)n1,47.6
2,COc1cc(OC)cc(C(=O)NNC(=O)Nc2cccc3ccccc23)c1,9.39
3,CC(CCCCC(=O)Nc1ccc(C(F)(F)F)cc1)NCCc1c[nH]cn1 (stereo not given),3.94
4,CC(C)=CCC[C@](C)(O)[C@H]1CC[C@]2(C)[C@@H]1[C@H](O)C[C@@H]1[C@@]3(C)CC[C@H](O[C@@H]4O[C@H](CO)[C@@H](O)[C@H](O)[C@H]4O[C@@H]4O[C@H](CO)[C@@H](O)[C@H](O)[C@H]4O)C(C)(C)[C@@H]3CC[C@]12C,11.5
5,N=C(N)NCc1cccc(I)c1,13.7
6,Cc1cc(SCc2sc(-c3ccc(C(F)(F)F)cc3)nc2C)ccc1OCC(=O)O,46.6
7,O=C(O)[C@@H]1C[C@@H](O)CN1,16.1
8,Cc1ccc2c(c1CCC(=O)O)CC[C@@H](NS(=O)(=O)c1ccc(Cl)cc1)C2,-3.38
9,O=C(O)c1ccc(CN2CCC(CN[C@@H]3C[C@H]3c3ccccc3)CC2)cc1,59.3
10,CC(=O)OCC(=O)NCCCOc1cccc(CN2CCCCC2)c1,14.5
11,CCC(C)C(CC)C(N)=O (stereo not given),2.6
12,COc1cc2c(cc1-c1c(C)noc1C)ncc1[nH]c(=O)n([C@H](C)c3ccccn3)c12,12.8
13,Cn1cnc2[nH]c(=O)[nH]c(=O)c21,9.47
14,O=C1/C(=C/c2ccccc2)C(NC2CCCCC2)c2ccccc21 (stereo not given),8.83
15,CN(C)C(=O)Nc1cccc(-c2ccc(N(C)C)cc2)c1,94.6
16,Cc1noc2c1-c1ccccc1C(c1ccc(Cl)cc1)=N[C@H]2CC(N)=O,43.6
17,CC(=O)/N=c1/[nH]c(C)c(-c2ccc(Cl)c(S(=O)(=O)NCCO)c2)s1,23.4
18,CCN(CC)CCCC(C)Nc1nc(C)cc(Nc2ccc3nc(C)cc(N)c3c2)n1 (stereo not given),-7.44
19,O=C(O)CCCN1C(=O)c2cccc3cccc(c23)C1=O,-3.55
20,COc1ccc(F)c(F)c1C(=O)c1cnc(NC2CCN(S(C)(=O)=O)CC2)nc1N,-5.57

row,SMILES,inhibition [%]
1,O=C1NCCc2[nH]c(-c3ccncc3)cc21,-2.78
2,O=C(/C=C/c1cccnc1)NCCCCC1CCN(C(=O)c2ccccc2)CC1,-0.26
3,O=C(Nc1ccc2c(O)cc(S(=O)(=O)O)cc2c1)Nc1ccc2c(O)cc(S(=O)(=O)O)cc2c1,45.9
4,COc1cc(N)c(Cl)cc1C(=O)OCCN1CCCCC1,6.86
5,Cn1cc(-c2cnc3ccc4ccc(CS(=O)(=O)NCc5ccccn5)cc4c(=O)c3c2)cn1,-2.81
6,OCCN1CCN(CCCN2c3ccccc3Sc3ccc(Cl)cc32)CC1,36.5
7,NCC(O)(CS(=O)(=O)O)c1ccc(Cl)cc1 (stereo not given),-2.67
8,Nc1cc(F)ccc1NC(=O)/C=C/c1cnn(C/C=C/c2ccccc2)c1,12.4
9,C[n+]1ccccc1C=NO,0.38
10,CNC(=O)[C@H]1O[C@@H](n2cnc3c(NCc4cccc(I)c4)ncnc32)[C@H](O)[C@@H]1O,9.22
11,CCOC(=O)c1cc2ccc(O)cc2oc1=O,55.9
12,O=C1Nc2ccccc2/C1=C1/Nc2ccccc2/C1=N\O,100
13,O=C(Nc1ccccc1)N1CCC(Cc2cnc3ccccc3c2)CC1,27.7
14,O=C(O)C1=CC(O)C(O)[C@H](O)C1 (stereo not given in full),11.8
15,CC1=NN(c2ccccc2)C(=O)C1,-9.97
16,CC12CCC(C(=O)N(CCCCN3CCN(c4ccccn4)CC3)C1=O)C2(C)C (stereo not given),4.93
17,Cc1noc(NS(=O)(=O)c2cccc3c(N(C)C)cccc23)c1C,29.9
18,O=C1C[C@@H](c2ccccc2)Oc2cc(O)cc(O)c21,50.7
19,CN1CCCN=C1/C=C/c1cccc(O)c1,74.1
20,COc1ccccc1S(=O)(=O)Nc1ccc2c(c1)CN(C)C(=O)N2,-9.44
